Laboratory results published in PubChem BioAssay (NCATS).
Where “and” joins values, the source holds several entries; their conditions need not be identical. Equal values may be shown once. Inconclusive results are not listed. A call without a number means that no potency is given here. Calls of active or inactive are those of the source. Unless noted, the call rests on the fitted dose curve; in most records, active means well fitted curve in the direction sought with a large enough effect; inconclusive means small, poorly fitted or top-dose-only effect, or another doubt; inactive means no such curve, though single readings can be large; an effect the other way counts as inactive or inconclusive.

Key:
[1] = Primary qHTS for inhibitors of nuclear receptor binding SET domain protein 2 (NSD2) in an isogenic RCH-ACV NSD2 p.E1099K mutant (9B) (AID 1645876); conditions: RCH-ACV NSD2 E1099K (9B) viability, CellTiter-Glo, 72 h; series mostly up to 44.9 µM; further: nearly all actives have a fitted effect of over 70% in size; further: potency means the concentration at half of the fitted maximal effect
[2] = Primary qHTS for inhibitors of nuclear receptor binding SET domain protein 2 (NSD2) in an RCH-ACV wild type WT cells (2C) (AID 1645877); conditions: RCH-ACV (leukaemia line) NSD2 WT (2C) viability, CellTiter-Glo, 72 h; series mostly up to 44.9 µM; further: nearly all actives have a fitted effect of over 70% in size; further: potency means the concentration at half of the fitted maximal effect
[3] = biological target: Rap guanine nucleotide exchange factor 3 (Homo sapiens) (UniProt O95398); test: Confirmatory qHTS for agonist of cAMP-regulated guanine nucleotide exchange factor 3 (EPAC1) (AID 1645881); conditions: EPAC1 Rap1B BODIPY-GDP exchange fluorescence, 100% = cAMP control response; series mostly up to 154 µM;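 further: EPAC1 catalysed release of BODIPY-GDP from Rap1B seen as fluorescence loss; nearly all actives have a fitted effect of over 75% in size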
[4] = biological target: Rap guanine nucleotide exchange factor 4 (Homo sapiens) (UniProt Q8WZA2); test: Confirmatory qHTS for agonist of cAMP-regulated guanine nucleotide exchange factor 4 (EPAC2) (AID 1645884); conditions: EPAC2 GEF activity, Rap1B-BODIPY-GDP fluorescence, percent relative to cAMP agonist control; series mostly up to 154 µM;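 further: nucleotide exchange releases bodipy-GDP from Rap1 and this lowers its fluorescence; nearly all actives have a fitted effect of over 65% in size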
[5] = biological target: Rap guanine nucleotide exchange factor 4 (Homo sapiens) (UniProt Q8WZA2); test: Confirmatory qHTS for antagonist of cAMP-regulated guanine nucleotide exchange factor 4 (EPAC2) (AID 1645885); conditions: EPAC2 Rap1B-BODIPY-GDP exchange fluorescence, biochemical; series mostly up to 114 µM; further: nearly all actives have a fitted effect of over 25% in size; further: potency means the concentration at half of the fitted maximal effect
[6] = biological target: Catechol O-methyltransferase (Homo sapiens) (UniProt P21964); test: Confirmatory Screen for Target Class Profiling of Small Molecule Inhibitors of Methyltransferases (AID 1745852; calls by dose curve; further: potency means the concentration at half of the fitted maximal effect); conditions: MTase-Glo luminescence, SAH detection, recombinant enzyme; measured here: COMT max response; stronger effect = lower value
[7] = biological target: Guanidinoacetate N-methyltransferase (Homo sapiens) (UniProt Q14353); test: as above; conditions: MTase-Glo luminescence, SAH detection, recombinant enzyme; activity change, negative = inhibition: at 57.3 µM (top of the series)
[8] = biological target: Nicotinamide N-methyltransferase (Homo sapiens) (UniProt P40261); test: as above; conditions: MTase-Glo luminescence, SAH detection, recombinant enzyme; measured here: NNMT max response; stronger effect = lower value
[9] = biological target: Phenylethanolamine N-methyltransferase (Homo sapiens) (UniProt P11086); test: as above; conditions: MTase-Glo luminescence, SAH detection, recombinant enzyme; measured here: PNMT max response; stronger effect = lower value
[10] = biological target: Rap guanine nucleotide exchange factor 3 (Homo sapiens) (UniProt O95398); test: Confirmatory qHTS for antagonist of cAMP-regulated guanine nucleotide exchange factor 3 (EPAC1) (AID 1645880); conditions: EPAC1 Rap1B-BODIPY-GDP exchange, fluorescence; series mostly up to 115 µM; further: nearly all actives have a fitted effect of over 55% in size
Summary of the method: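 Released BODIPY-GDP fluoresces less than Rap1-bound BODIPY-GDP; the signal is followed at 480/540 nm at 5-min intervals over 30 min, after 5 min at room temperature. Reactions contain 100 nM EPAC1, 250 nM RAP1B-BODIPY-GDP and 50 uM GDP; results are normalized to ATA and DMSO.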

Chain of Rap guanine nucleotide exchange factor 3 (Homo sapiens) (O95398 whole entry, looked up): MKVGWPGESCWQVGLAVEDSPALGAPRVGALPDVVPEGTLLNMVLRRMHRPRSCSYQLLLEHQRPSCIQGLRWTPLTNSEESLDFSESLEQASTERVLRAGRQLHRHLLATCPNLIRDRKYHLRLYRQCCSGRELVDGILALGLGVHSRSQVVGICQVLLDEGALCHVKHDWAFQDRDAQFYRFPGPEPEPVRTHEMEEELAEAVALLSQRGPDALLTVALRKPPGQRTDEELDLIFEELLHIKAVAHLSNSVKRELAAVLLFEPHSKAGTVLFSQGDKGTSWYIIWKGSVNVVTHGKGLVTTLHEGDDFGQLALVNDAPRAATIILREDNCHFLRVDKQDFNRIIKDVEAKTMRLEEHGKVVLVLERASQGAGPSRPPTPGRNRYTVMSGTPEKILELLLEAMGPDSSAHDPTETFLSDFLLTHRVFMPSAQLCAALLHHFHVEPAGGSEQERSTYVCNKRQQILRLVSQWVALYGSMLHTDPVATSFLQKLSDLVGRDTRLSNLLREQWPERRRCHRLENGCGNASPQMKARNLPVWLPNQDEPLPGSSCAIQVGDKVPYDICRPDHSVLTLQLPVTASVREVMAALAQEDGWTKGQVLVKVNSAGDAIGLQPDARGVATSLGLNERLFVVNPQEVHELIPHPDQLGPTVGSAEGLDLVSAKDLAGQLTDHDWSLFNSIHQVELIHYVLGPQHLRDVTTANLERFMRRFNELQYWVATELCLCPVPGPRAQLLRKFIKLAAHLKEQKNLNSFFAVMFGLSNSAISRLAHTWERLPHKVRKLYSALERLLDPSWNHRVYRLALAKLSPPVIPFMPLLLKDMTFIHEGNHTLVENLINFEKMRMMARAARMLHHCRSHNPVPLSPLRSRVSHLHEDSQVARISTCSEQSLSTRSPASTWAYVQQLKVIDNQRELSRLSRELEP
Chain of Rap guanine nucleotide exchange factor 4 (Homo sapiens) (Q8WZA2 whole entry, looked up): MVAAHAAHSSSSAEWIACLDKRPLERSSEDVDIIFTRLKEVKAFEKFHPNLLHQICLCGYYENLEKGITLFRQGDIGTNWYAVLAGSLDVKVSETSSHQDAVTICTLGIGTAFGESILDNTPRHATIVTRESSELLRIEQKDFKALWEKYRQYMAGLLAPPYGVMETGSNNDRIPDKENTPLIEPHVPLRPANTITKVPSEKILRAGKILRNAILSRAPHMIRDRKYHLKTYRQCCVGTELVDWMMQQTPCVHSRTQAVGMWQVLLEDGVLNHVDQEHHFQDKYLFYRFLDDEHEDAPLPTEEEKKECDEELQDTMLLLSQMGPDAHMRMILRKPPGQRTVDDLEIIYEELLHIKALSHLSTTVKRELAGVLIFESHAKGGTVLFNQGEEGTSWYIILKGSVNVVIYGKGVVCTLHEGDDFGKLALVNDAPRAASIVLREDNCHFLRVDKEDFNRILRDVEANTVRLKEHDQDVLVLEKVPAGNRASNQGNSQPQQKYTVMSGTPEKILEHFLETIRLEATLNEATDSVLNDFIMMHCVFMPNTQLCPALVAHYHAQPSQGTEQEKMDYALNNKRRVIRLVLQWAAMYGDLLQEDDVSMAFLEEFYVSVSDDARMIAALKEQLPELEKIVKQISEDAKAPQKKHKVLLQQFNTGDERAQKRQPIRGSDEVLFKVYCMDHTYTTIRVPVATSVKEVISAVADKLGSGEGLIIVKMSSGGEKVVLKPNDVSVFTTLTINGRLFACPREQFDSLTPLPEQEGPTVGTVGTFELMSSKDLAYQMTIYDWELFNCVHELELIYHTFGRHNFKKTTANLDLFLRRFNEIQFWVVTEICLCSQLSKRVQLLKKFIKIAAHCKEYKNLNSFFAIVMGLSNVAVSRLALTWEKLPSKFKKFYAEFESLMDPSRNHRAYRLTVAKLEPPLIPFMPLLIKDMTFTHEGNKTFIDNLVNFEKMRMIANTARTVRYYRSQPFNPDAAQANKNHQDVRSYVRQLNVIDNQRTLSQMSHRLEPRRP
Chain of Nicotinamide N-methyltransferase (Homo sapiens) (P40261 whole entry, looked up): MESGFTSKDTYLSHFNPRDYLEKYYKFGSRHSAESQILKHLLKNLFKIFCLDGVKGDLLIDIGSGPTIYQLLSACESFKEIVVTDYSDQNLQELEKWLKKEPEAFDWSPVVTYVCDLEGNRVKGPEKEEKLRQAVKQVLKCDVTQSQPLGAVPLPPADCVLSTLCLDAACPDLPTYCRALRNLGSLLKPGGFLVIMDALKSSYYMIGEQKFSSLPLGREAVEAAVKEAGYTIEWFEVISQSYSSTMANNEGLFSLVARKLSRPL
Chain of Catechol O-methyltransferase (Homo sapiens) (P21964 whole entry, looked up): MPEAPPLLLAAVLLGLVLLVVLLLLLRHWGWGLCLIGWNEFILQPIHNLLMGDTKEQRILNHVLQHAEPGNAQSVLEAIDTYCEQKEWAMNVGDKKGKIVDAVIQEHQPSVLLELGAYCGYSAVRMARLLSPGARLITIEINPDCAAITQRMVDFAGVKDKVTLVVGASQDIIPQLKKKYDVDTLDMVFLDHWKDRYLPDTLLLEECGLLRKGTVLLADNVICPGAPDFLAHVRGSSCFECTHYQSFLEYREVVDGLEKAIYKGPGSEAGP
Chain of Phenylethanolamine N-methyltransferase (Homo sapiens) (P11086 whole entry, looked up): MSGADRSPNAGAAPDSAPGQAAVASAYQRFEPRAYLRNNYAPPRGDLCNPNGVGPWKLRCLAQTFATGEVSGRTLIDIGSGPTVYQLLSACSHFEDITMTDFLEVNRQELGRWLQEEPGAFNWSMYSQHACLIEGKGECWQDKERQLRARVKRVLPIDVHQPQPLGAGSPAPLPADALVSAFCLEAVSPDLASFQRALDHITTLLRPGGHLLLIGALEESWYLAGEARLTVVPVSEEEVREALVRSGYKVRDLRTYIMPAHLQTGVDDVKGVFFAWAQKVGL

Compound: COP(=O)(OC)OC=C(Cl)Cl
- Potency [1]: inactive
- Potency [2]: inactive

Compound: CCCCCCCCC(=O)NCc1ccc(O)c(OC)c1
- Potency [1]: inactive
- Potency [2]: inactive

Compound: CC#C[C@]1(O)CC[C@H]2[C@@H]3C[C@H](C)C4=CC(=O)CC[C@]4(C)[C@H]3CC[C@@]21C
- Potency [1]: 23.7 µM (active)
- Potency [2]: 15 µM (active)

Compound: C[C@]12Cc3nonc3C[C@@H]1CC[C@@H]1[C@@H]2CC[C@@]2(C)[C@H]1CC[C@]2(C)O
- Potency [1]: 21.1 µM (active)
- Potency [2]: 21.1 µM (active)

Compound: NC(=O)OCCCc1ccccc1
- Potency [1]: inactive
- Potency [2]: inactive

Compound: C[C@@H]1CN(C2CCC(C#N)(c3ccc(F)cc3)CC2)CC[C@]1(C(=O)O)c1ccccc1 (stereo partly drawn)
- Potency [1]: inactive
- Potency [2]: inactive

Compound: OC(O)C(Cl)(Cl)Cl
- Potency [1]: inactive
- Potency [2]: inactive

Compound: ClC1=C(Cl)C2(Cl)C(CBr)CC1(Cl)C2(Cl)Cl (stereo not drawn)
- Potency [1]: inactive
- Potency [2]: inactive

Compound: C[C@]12CC[C@H]3[C@@H](CC=C4C[C@@H](O)CC[C@@]43C)[C@@H]1CC[C@@H]2O
- Potency [1]: inactive
- Potency [2]: inactive

Compound: CCO[C@H]1O[C@@H]2OC3(C)CC[C@H]4[C@H](C)CC[C@@H]([C@H]1C)[C@@]24OO3
- Potency [1]: 2.99 µM (active)
- Potency [2]: 3.35 µM (active)

Compound: CN1C[C@@H](NS(=O)(=O)N(C)C)C[C@@H]2c3cccc4c3c(cn4C)C[C@H]21
- Potency [1]: inactive
- Potency [2]: inactive

Compound: CCCC[N+]1(C)[C@@H]2CC(OC(=O)[C@H](CO)c3ccccc3)C[C@H]1[C@@H]1O[C@@H]12 (stereo partly drawn)
- Potency [1]: inactive
- Potency [2]: inactive

Compound: COc1ccc(OC)c(CC(C)N)c1 (stereo not drawn)
- Potency [1]: inactive
- Potency [2]: inactive

Compound: CC(=O)OC1(c2ccccc2)CCN(CCc2ccccc2)CC1
- Potency [1]: inactive
- Potency [2]: inactive

Compound: c1ccc2nc(N3CCNCC3)ccc2c1
- Potency [1]: inactive
- Potency [2]: inactive

Compound: CCC1(c2cccc(O)c2)CCCCN(C)C1 (stereo not drawn)
- Potency [1]: inactive
- Potency [2]: inactive

Compound: CN1C(=O)[C@@H](NC(=O)c2cc3ccccc3[nH]2)N=C(c2ccccc2)c2ccccc21
- Potency [1]: inactive
- Potency [2]: inactive

Compound: C1CN2CCC1CC2
- Potency [1]: inactive
- Potency [2]: inactive

Compound: C#C[C@]1(O)CC[C@H]2[C@@H]3CCC4=CC(=O)CCC4=C3C=C[C@@]21CC
- Potency [1]: inactive
- Potency [2]: inactive

Compound: NC1(c2ccccc2)CCCCC1
- Potency [1]: 17.1 µM (active)
- Potency [2]: 24.1 µM (active)

Compound: C[C@@H]1O[C@@H](O[C@@H]2C=C3CC[C@@H]4[C@H](CC[C@]5(C)[C@@H](c6ccc(=O)oc6)CC[C@]45O)[C@@]3(C)CC2)[C@H](O)[C@H](O)[C@H]1O
- Potency [1]: 10.5 nM (active) and 4.7 nM (active)
- Potency [2]: 13.2 nM (active) and 7.5 nM (active)

Compound: COCC(=O)N(c1c(C)cccc1C)C(C)C(=O)OC (stereo not drawn)
- Potency [1]: inactive
- Potency [2]: inactive

Compound: O=C(CCCCl)c1ccc(F)cc1
- Potency [1]: inactive
- Potency [2]: inactive

Compound: CCC(OC(C)=O)C(CC(C)NC)(c1ccccc1)c1ccccc1 (stereo not drawn)
- Potency [1]: 24.6 µM (active)
- Potency [2]: 19.5 µM (active)

Compound: C[N+]1(CCC(C(N)=O)(c2ccccc2)c2ccccc2)CCCCC1
- Potency [1]: inactive
- Potency [2]: inactive

Compound: CC[n+]1c(-c2ccccc2)c2cc(N)ccc2c2ccc(N)cc21
- Potency [1]: 5.96 µM (active)
- Potency [2]: 2.66 µM (active)

Compound: O=C(CBr)Nc1ccc(Cl)cc1C(=O)c1ccccc1F
- Potency [1]: inactive
- Potency [2]: inactive

Compound: CN(C)CCc1c[nH]c2ccccc12
- Potency [1]: inactive
- Potency [2]: inactive

Compound: CCc1cc(OC)c(C[C@H](C)N)cc1OC
- Potency [2]: 44.9 µM (active)

Compound: Oc1ccc2[nH]cc(CCCCN3CC=C(c4ccccc4)CC3)c2c1
- Potency [1]: 7.5 µM (active)
- Potency [2]: 7.5 µM (active)

Compound: CCC1(c2ccccc2)CCC(=O)NC1=O (stereo not drawn)
- Potency [1]: inactive
- Potency [2]: inactive

Compound: Clc1ccc(CSC(Cn2ccnc2)c2ccc(Cl)cc2Cl)cc1 (stereo not drawn)
- Potency [1]: 5.96 µM (active)
- Potency [2]: 5.96 µM (active)
- outcome [3]: inactive
- outcome [4]: inactive
- Potency [5]: 22.1 µM (active)

Compound: O=c1[nH]c2cc(Cl)ccc2n1C1CCNCC1
- Potency [1]: inactive
- Potency [2]: inactive

Compound: C[C@]12CC[C@H]3[C@@H](CCC4=CC(=O)CC[C@@]43C)[C@@H]1CC[C@@H]2C(=O)O
- Potency [1]: inactive
- Potency [2]: inactive

Compound: CCOC(=O)c1ncn2c1CN(C)C(=O)c1c(I)cccc1-2
- Potency [1]: inactive
- Potency [2]: inactive

Compound: CC[C@]1(O)CC[C@H]2[C@@H]3CCC4=CCCC[C@@H]4[C@H]3CC[C@@]21C
- Potency [1]: 9.44 µM (active)
- Potency [2]: 7.5 µM (active)

Compound: Cc1nnc2n1-c1sc(CCc3ccc(CC(C)C)cc3)cc1C(c1ccccc1Cl)=NC2C (stereo not drawn)
- Potency [1]: 7.5 µM (active)
- Potency [2]: 8.41 µM (active)
- activity [6]: -12.7%
- Potency [7]: 48.2 µM (active)
- activity [8]: -36.8%
- activity [9]: -8.97%

Compound: CCNc1nc(Cl)nc(NCC)n1
- Potency [1]: inactive
- Potency [2]: inactive

Compound: O=C(O)Cc1ccccc1
- Potency [1]: inactive
- Potency [2]: inactive

Compound: COc1ccc2c(C(=O)c3ccc(Cl)cc3)c(C)n(CC(=O)O)c2c1
- Potency [1]: inactive
- Potency [2]: inactive

Compound: CCCCCCCCCCCC[N+](C)(C)CCOc1ccccc1
- Potency [1]: 1.33 µM (active)
- Potency [2]: 0.944 µM (active)

Compound: Clc1ccc(CO/N=C(\Cn2ccnc2)c2ccc(Cl)cc2Cl)c(Cl)c1
- outcome [10]: inactive
- outcome [3]: inactive
- outcome [4]: inactive

Compound: CC(C)=CCN1CC[C@@]2(C)c3cc(O)ccc3C[C@@H]1[C@@H]2C
- Potency [1]: 18.9 µM (active)
- Potency [2]: 11.9 µM (active)

Compound: C[C@H](N)[C@H](O)c1ccc(O)c(O)c1
- Potency [1]: inactive
- Potency [2]: inactive
- outcome [3]: inactive
- Potency [5]: inactive

Compound: O=C1NCN(c2ccccc2)C12CCN(CCCOc1ccc(F)cc1)CC2
- Potency [1]: 6.68 µM (active)
- Potency [2]: 7.5 µM (active)

Compound: C[N+]1(C)[C@@H]2CC[C@H]1CC(OC(=O)C(CO)c1ccccc1)C2 (stereo partly drawn)
- Potency [1]: inactive
- Potency [2]: inactive

Compound: COc1cc(CC#N)cc(OC)c1OC
- Potency [1]: inactive
- Potency [2]: inactive

Compound: CCOC(=O)NC(C)(C)Cc1ccc(Cl)cc1
- Potency [1]: inactive
- Potency [2]: inactive

Compound: C[C@]12CC[C@H]3[C@@H](CCC4=CC(=O)CC[C@@H]43)[C@@H]1CC[C@@H]2O
- Potency [2]: inactive

Compound: CC[C@H](O)C(C[C@H](C)N(C)C)(c1ccccc1)c1ccccc1
- Potency [1]: inactive
- Potency [2]: inactive

Compound: CCCOC(=O)Cc1ccc(OCC(=O)N(CC)CC)c(OC)c1
- Potency [1]: inactive
- Potency [2]: inactive

Compound: CCN(Cc1ccc(Cl)nc1)/C(=C/[N+](=O)[O-])NC
- Potency [1]: inactive
- Potency [2]: inactive

Compound: O=c1n(Cl)c(=O)n(Cl)c(=O)n1Cl
- Potency [1]: inactive
- Potency [2]: inactive

Compound: N#Cc1nn(-c2c(Cl)cc(C(F)(F)F)cc2Cl)c(N)c1S(=O)C(F)(F)F (stereo not drawn)
- Potency [2]: 21.1 µM (active)

Compound: CCN1CCCC1CNC(=O)C(O)(c1ccccc1)c1ccccc1 (stereo not drawn)
- Potency [1]: inactive
- Potency [2]: inactive

Compound: CC(Cc1ccc2c(c1)OCO2)NO (stereo not drawn)
- Potency [1]: inactive
- Potency [2]: inactive

Compound: C[C@@H]1CC[C@H]2[C@@H](C)C(=O)O[C@@H]3O[C@@]4(C)CC[C@@H]1[C@]32OO4
- Potency [2]: 5.25 µM (active)

Compound: COc1ccc2c3c1O[C@H]1[C@@H](O)C=C[C@H]4[C@@H](C2)N(C)CC[C@@]341
- Potency [1]: 6.72 µM (active)
- Potency [2]: 6.72 µM (active)

Compound: COc1ccc(C(=O)N2CCCC2=O)cc1
- Potency [1]: inactive
- Potency [2]: inactive

Compound: C[C@]12CC[C@H](O)CC1=CC[C@@H]1[C@@H]2CC[C@]2(C)C(=O)CC[C@@H]12
- Potency [2]: inactive

Compound: ClCc1cccc(Cl)c1
- Potency [1]: inactive
- Potency [2]: inactive

Compound: C=CCN1CC[C@]23CCCC[C@H]2[C@H]1Cc1ccc(O)cc13
- Potency [1]: inactive
- Potency [2]: inactive
- activity [6]: 0.434%
- activity change, negative = inhibition [7]: 3.29%
- activity [8]: -15.3%
- activity [9]: 2.6%

Compound: CN(C)CCc1c[nH]c2ccc(O)cc12
- Potency [1]: inactive
- Potency [2]: inactive

Compound: C[C@H]1C(=O)O[C@@H]2CCN3CC=C(COC(=O)[C@](C)(O)[C@]1(C)O)[C@H]23
- Potency [2]: 23.7 µM (active)

Compound: C=CC[C@]1(O)CC[C@H]2[C@@H]3CCC4=CC(=O)CCC4=C3C=C[C@@]21C
- Potency [2]: 23.7 µM (active)

Compound: COC(=O)C1=CCCN(C)C1
- Potency [1]: inactive
- Potency [2]: inactive

Compound: CC(C)(O)C(Cl)(Cl)Cl
- Potency [1]: inactive
- Potency [2]: inactive

Compound: CC1Sc2c(C(=O)O)c(=O)c3cc(F)c(N4CCNCC4)cc3n21 (stereo not drawn)
- Potency [1]: inactive
- Potency [2]: inactive
